Experimental data reported in PubChem BioAssay.
Several values for one entry are separate records, joined by “and”; a condition that tells them apart may be missing. Equal values may be shown once. Activity calls are given as the source filed them.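 The calls were made as follows, unless noted: active = normalized viability below 100% at a tested concentration; inactive = the rest.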

Legend:
[1] = P. berghei load reduction in hepatocytes – cell-based, HepG2, luciferase luminescence, HepG2 viability, primary screen (AID 624349; in the data active = parasite load remaining mostly below about 12%, no sharp cut-off; inactive = mostly above about 10%;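 also: 100% = mean of DMSO negative control wells on the same plate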); details: P. berghei liver stage in HepG2, luciferase luminescence, concentration not given here; parasite load remaining: stronger effect = lower value; viability: measured here: HepG2 viability without parasites
[2] = signal quenchers or enhancers, Cy5 substrate/SSB – biochemical, NIH Clinical Collection, E. coli SSB, artefact control for HCV NS3 helicase inhibitor project (AID 743268; call rule not given here); details: Cy5-oligo bound E. coli SSB, fluorescence interference
[3] = test system: Hepatitis C virus NS3 helicase; assay: blockers of NS3h binding to DNA – biochemical, fluorescence polarization, NIH Clinical Collection, primary screen (AID 743270; call rule not given here); details: NS3 helicase binding to Cy5-dT15 DNA, stronger effect = higher value, concentration not given here
[4] = target: Single-stranded DNA-binding protein (Escherichia coli (strain K12)) (UniProt P0AGE0); assay: SSB-ssDNA binding inhibitors – biochemical, fluorescence polarization, NIH Clinical Collection, counter-screen for HCV NS3 helicase inhibitor project (AID 743271; in the data active = inhibition above about 28%); details: E. coli SSB-DNA binding, stronger effect = higher value, concentration not given here
[5] = compounds distorting NS3 helicase fluorescence signal – biochemical, NIH Clinical Collection, artefact control for HCV NS3 helicase inhibitor project (AID 743272; call rule not given here;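 also: HCV NS3 helicase with a Cy5 labelled single stranded DNA probe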); details: fluorescence interference counterscreen, HCV NS3 helicase assay; stronger effect = lower value
[6] = modulation of C. elegans fzo-1 (AID 1259413; call rule not given here;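 also: fzo-1 mutant C. elegans worms in liquid wells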); details: C. elegans fzo-1 modulator screen, mean read-out; stronger effect = higher value
[7] = MELAS cybrid and Rieske KO viability enhancers – cell-based, MELAS cybrids, Rieske KO mouse fibroblasts, CellTiter-Glo, primary screen (AID 1508586); details: low glucose;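 also: z relative to plate mean and SD of compound and empty wells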
[8] = drug combination growth inhibition, ovarian cancer – cell-based, oncology-focused library, rucaparib conditional, profiling panel (AID 1508598); details: patient-derived ovarian cancer cells, CellTiter-Glo viability, 144 h, stronger effect = lower value
[9] = test system: F380Y; assay: BK channel mutant inhibitors and activators – cell-based, U2OS BacMam, thallium flux, beta subunits, selectivity assay, profiling panel (AID 1259406;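 active = thallium flux through the channel raised or lowered by more than 3 SD from vehicle-only wells, actives on both sides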;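 also: initial slope of Thallos dye fluorescence rise after thallium is added; log ratio against the mean of 0.3% DMSO vehicle wells on the same plate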); details: U2OS BacMam BK variants, at 30 µM
[10] = test system: F380Y/beta1; assay: as above; details: U2OS BacMam BK variants, at 30 µM
[11] = test system: F380Y/beta2Delta; assay: as above; details: U2OS BacMam BK variants, at 30 µM
[12] = test system: F380Y/beta4; assay: as above; details: U2OS BacMam BK variants, at 30 µM
[13] = target: Calcium-activated potassium channel subunit alpha-1 (Homo sapiens) + Leucine-rich repeat-containing protein 26 (Homo sapiens) (UniProt Q12791+Q2I0M4); assay: as above; details: U2OS BacMam BK variants, F380Y/Slo1WT/gamma1, at 30 µM
Sequence of Calcium-activated potassium channel subunit alpha-1 (Homo sapiens) + Leucine-rich repeat-containing protein 26 (Homo sapiens) (Q2I0M4 whole entry, looked up, one chain of several): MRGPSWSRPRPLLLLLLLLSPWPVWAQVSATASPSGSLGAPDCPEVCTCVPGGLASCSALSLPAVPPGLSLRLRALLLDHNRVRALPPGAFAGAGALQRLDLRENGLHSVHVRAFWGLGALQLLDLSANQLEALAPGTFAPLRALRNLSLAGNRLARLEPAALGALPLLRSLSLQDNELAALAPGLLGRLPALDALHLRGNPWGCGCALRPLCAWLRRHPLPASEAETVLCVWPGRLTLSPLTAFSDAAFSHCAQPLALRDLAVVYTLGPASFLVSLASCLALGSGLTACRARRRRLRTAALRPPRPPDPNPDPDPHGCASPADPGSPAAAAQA

[14] = test system: R275C; assay: as above; details: U2OS BacMam BK variants, at 30 µM
[15] = test system: R275C/beta1; assay: as above; details: U2OS BacMam BK variants, at 30 µM
[16] = test system: R275C/beta2Delta; assay: as above; details: U2OS BacMam BK variants, at 30 µM
[17] = test system: R275C/beta4; assay: as above; details: U2OS BacMam BK variants, at 30 µM
[18] = test system: R275C/Slo1WT/beta2; assay: as above; details: U2OS BacMam BK variants, at 30 µM
[19] = viability loss with induced miR-34 in A549 – imaging, A549 dox-inducible miR-34, nuclei and caspase counts, primary screen (AID 1347080;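 active = compounds whose cell count with miR-34 switched on is under 0.7 times the count with it off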); details: A549 miR-34 inducible, Hoechst nuclei count, 48 h

Nc1nc(Cl)nc2c1ncn2[C@H]1C[C@H](O)[C@@H](CO)O1
inactive: parasite load remaining [1] 10.3% | fluorescence ratio [2] 1.02 | inhibition [3] -1.09% | inhibition [4] -3.54% | fluorescence ratio [5] 0.99 | mean signal [6] 237 | viability ([8]; at 0.000305 µM, OCI-C5x cells, with rucaparib 10 µM, 100% = cells with rucaparib alone) 104% | viability ([8]; at 0.000305 µM, OCI-C5x cells, without rucaparib) 113% | viability ([8]; at 0.000305 µM, OCI-P5x cells, with rucaparib 20 µM, 100% = cells with rucaparib alone) 106% | viability ([8]; at 0.000305 µM, OCI-P5x cells, without rucaparib) 108% | viability ([8]; at 0.00122 µM, OCI-C5x cells, with rucaparib 10 µM, 100% = cells with rucaparib alone) 101% | viability ([8]; at 0.00122 µM, OCI-C5x cells, without rucaparib) 115% | viability ([8]; at 0.00122 µM, OCI-P5x cells, with rucaparib 20 µM, 100% = cells with rucaparib alone) 108% | viability ([8]; at 0.00122 µM, OCI-P5x cells, without rucaparib) 110% | viability ([8]; at 0.00488 µM, OCI-C5x cells, without rucaparib) 113% | viability ([8]; at 0.00488 µM, OCI-P5x cells, with rucaparib 20 µM, 100% = cells with rucaparib alone) 106% | viability ([8]; at 0.00488 µM, OCI-P5x cells, without rucaparib) 106% | viability ([8]; at 0.0195 µM, OCI-C5x cells, with rucaparib 10 µM, 100% = cells with rucaparib alone) 111% | viability ([8]; at 0.0195 µM, OCI-C5x cells, without rucaparib) 111% | viability ([8]; at 0.0195 µM, OCI-P5x cells, with rucaparib 20 µM, 100% = cells with rucaparib alone) 108% | viability ([8]; at 0.0781 µM, OCI-C5x cells, with rucaparib 10 µM, 100% = cells with rucaparib alone) 105% | viability ([8]; at 0.0781 µM, OCI-C5x cells, without rucaparib) 109% | viability ([8]; at 0.0781 µM, OCI-P5x cells, with rucaparib 20 µM, 100% = cells with rucaparib alone) 107% | viability ([8]; at 0.313 µM, OCI-C5x cells, with rucaparib 10 µM, 100% = cells with rucaparib alone) 112% | log fold change Tl+ flux [9] -0.0268 | log fold change Tl+ flux [10] -0.0427 | log fold change Tl+ flux [11] -0.00452 | log fold change Tl+ flux [12] -0.0201 | log fold change Tl+ flux [13] -0.0394 | log fold change Tl+ flux [14] 0.0195 | log fold change Tl+ flux [15] 0.022 | log fold change Tl+ flux [16] 0.0372 | log fold change Tl+ flux [17] 0.000993 | log fold change Tl+ flux [18] 0.0197
3.04: z-score ([7]; Rieske KO mouse fibroblast survival, CellTiter-Glo 72 h)
1.38: z-score ([7]; MELAS cybrid survival, CellTiter-Glo 48 h, stronger effect = higher value)
71.4%: viability [1]
active: viability ([8]; at 0.00488 µM, OCI-C5x cells, with rucaparib 10 µM, 100% = cells with rucaparib alone) 96% | viability ([8]; at 0.0195 µM, OCI-P5x cells, without rucaparib) 91.4% | viability ([8]; at 0.0781 µM, OCI-P5x cells, without rucaparib) 76.7% | viability ([8]; at 0.313 µM, OCI-C5x cells, without rucaparib) 95.6% | viability ([8]; at 0.313 µM, OCI-P5x cells, with rucaparib 20 µM, 100% = cells with rucaparib alone) 88.9% | viability ([8]; at 0.313 µM, OCI-P5x cells, without rucaparib) 50.8% | viability ([8]; at 1.25 µM, OCI-C5x cells, with rucaparib 10 µM, 100% = cells with rucaparib alone) 95.8% | viability ([8]; at 1.25 µM, OCI-C5x cells, without rucaparib) 94.4% | viability ([8]; at 1.25 µM, OCI-P5x cells, with rucaparib 20 µM, 100% = cells with rucaparib alone) 50.8% | viability ([8]; at 1.25 µM, OCI-P5x cells, without rucaparib) 37% | viability ([8]; at 5 µM, OCI-C5x cells, with rucaparib 10 µM, 100% = cells with rucaparib alone) 72.5% | viability ([8]; at 5 µM, OCI-C5x cells, without rucaparib) 54.1% | viability ([8]; at 5 µM, OCI-P5x cells, with rucaparib 20 µM, 100% = cells with rucaparib alone) 35.7% | viability ([8]; at 5 µM, OCI-P5x cells, without rucaparib) 18.1%

CN1CCC[C@H]1c1cccnc1
92.8% and 95.3% and 105%: viability [1]
1.38 and 3.3: fold change ([19]; measured here: relative caspase fold change +Dox/-Dox)
11100 and 13400: cell count ([19]; measured here: total cells without miR-34 induction)
inactive: parasite load remaining [1] 58.8% and 68.1% and 77.4% | fluorescence ratio [2] 1.1 | inhibition [3] -3.18% | inhibition [4] -0.48% | fluorescence ratio [5] 0.97 | mean signal [6] 289 | fold change ([19]; stronger effect = lower value, cell number ratio, induced over uninduced) 1 and 0.879 | log fold change Tl+ flux [9] 0.0275 | log fold change Tl+ flux [10] 0.0102 | log fold change Tl+ flux [11] 0.027 | log fold change Tl+ flux [12] 0.0603 | log fold change Tl+ flux [13] -0.0145 | log fold change Tl+ flux [14] 0.033 | log fold change Tl+ flux [15] 0.0044 | log fold change Tl+ flux [16] 0.0329 | log fold change Tl+ flux [17] -0.0173 | log fold change Tl+ flux [18] -0.00315
11100 and 11800: cell count ([19]; measured here: total cells with miR-34 induction, stronger effect = lower value)
